Laboratory results published in PubChem BioAssay (Tox21).
The source made the active and inactive calls. Calls come from the whole dose curve; as a rule, active = well fitted curve in the direction sought with a large enough effect in the repeat runs; inconclusive = weak or mixed curves; inactive = flat fitted curve, though single readings scatter.

Test: qHTS assay to test for compound auto fluorescence at 460 nm (blue) in HepG2 cell free culture (AID 720685)
Conditions: Cell-free culture medium, blue autofluorescence 405/460 nm; series mostly up to 91.3 µM; fluorescence, % of fluorescent control: at the top concentration
From the text: U.S. Tox21 Program National Center for Advancing Translational Sciences [NCATS] NIH Chemical Genomics Center [NCGC] U.S. Environmental Protection Agency [EPA] National Institutes of Environmental Health Sciences [NIEHS] National Toxicology Program [NTP] U.S. Food and Drug Administration [FDA] Tox21 Assay Overview: Compound auto fluorescence often interferes with screening of the compound library against various biological targets and signaling pathways. Some of these compounds may have fluorophoric properties. Such properties may interfere with the assay outputs resulting in false positives and/or negatives. To decrease such complications and ensure the compound activities are relevant in terms of biological response, the Tox21 10K compound library was screened for auto fluorescence. From the fluorophores used as reporter signals in our screening assays, the auto fluorescence equivalencies of compounds against three fluorophores have been evaluated: Triamterene, Fluorescein and Rose Bengal sodium for blue, green and red fluorescence, respectively. The fluorescence intensities were measured using Excitation/Emission wavelengths at 405/460nm, 485/535nm and 540/590nm for blue, green and red labels, respectively. This assay includes the blue fluorescence data.
Tox21 Assay Protocol Summary: 5 uL of culture medium (MEM containing 10% FBS) per well was dispensed into black wall/clear bottom 1536-well plates using a Multidrop Combi Dispenser (ThermoFisher Scientific, Waltham, MA). After 23 nL compound or DMSO vehicle was transferred into assay plate by a pintool work station (Kalypsys, San Diego, CA), fluorescence intensities in the assay plates were measured by an Envision (PerkinElmer, Shelton, CT) plate reader using three labels for measuring blue, green and red fluorescence at […] 460, 535 and 590nm respectively.
% is set by controls: 0 for no effect and ±100 for the full control effect.

Compound | outcome | fluorescence, % of fluorescent control
CC(C)(C#N)c1cc(Cn2cncn2)cc(C(C)(C)C#N)c1 | inactive | –
COc1ccc(N)c(C)c1 | inactive | –
NC(=S)NNC(N)=S | inactive | –
CC(C)CC(=O)CC(C)CC(C)C (stereo not given) | inactive | –
Cc1ccc(S(=O)(=O)N=C=O)cc1 | inactive | –
CC(=O)Oc1ccc(C)cc1 | inactive | –
C[C@]12CCC(=O)C=C1CC[C@@H]1[C@@H]2[C@@H](O)C[C@@]2(C)[C@H]1CC[C@]2(O)C(=O)CO | inactive | –
CCNc1ccccc1 | inactive | –
CCNC(=S)NCC | inactive | –
O=c1[nH]cnc2[nH]ncc12 | inactive | –
CCCCOC(=O)c1ccc(N)cc1 | inactive | –
O=C(O)c1cc2ccccc2cc1O | inactive | –
CC(C)(C)c1cc(Cc2cc(C(C)(C)C)c(O)c(C(C)(C)C)c2)cc(C(C)(C)C)c1O | inactive | –
COCCCN | inactive | –
O=S(=O)(O)c1ccccc1 | inactive | –
CCCCCCCCCCCCCCCCO | inactive | –
Brc1ccc(Br)c(Br)c1 | inactive | –
CCCCCC(=O)O | inactive | –
CCCCCCCCCCCC(=O)OC | inactive | –
OCc1cccc(Oc2ccccc2)c1 | inactive | –

Compound | outcome | fluorescence, % of fluorescent control
O=C1CCCC1 | inactive | –
Cc1ccc(C(C)C)c(O)c1 | inactive | –
Nc1nc(N)nc(-c2ccccc2)n1 | inactive | –
CC(=O)CCC=C(C)C | inactive | –
CC(=O)OCc1ccco1 | inactive | –
CC(=O)c1ccc(O)cc1 | inactive | –
CSc1ccc(Cl)cc1 | inactive | –
O=S(=O)(O)c1ccc(N=Nc2c(O)ccc3cc(S(=O)(=O)O)ccc23)cc1 | inactive | –
NCCNCCN | inactive | –
CC1(C)S[C@@H]2[C@H](NC(=O)COc3ccccc3)C(=O)N2[C@H]1C(=O)O | inactive | –
COc1cc(OC)c(C(=O)CCCN2CCCC2)c(OC)c1 | inactive | –
CC(C)CC(C)O (stereo not given) | inactive | –
Nc1ccc(Cl)c(N)c1 | inactive | –
CCOC(=O)c1ccc(N)cc1 | inactive | –
CNC(=O)Oc1ccc2c(c1)[C@]1(C)CCN(C)[C@@H]1N2C | inactive | –
NCCCCCCN | inactive | –
O=C(O)Cn1c(=O)n(Cc2ccc(Br)cc2F)c(=O)c2ccc(Cl)cc21 | – | 0.0284% (inactive)
CCOCC(=O)O | inactive | –
N#Cc1ccccc1 | inactive | –
COC(=O)c1cccnc1 | inactive | –
